Screens as filed in PubChem.
FUS suppressor: suppressors of FUS proteinopathy in yeast; S. cerevisiae FUS-expressing, growth rescue, OD600, 24 h; Potency, µM (doses to about 76.6 µM), hits mostly activators; 0.24% of 390,000 active; AID 1347120;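 also: plate controls were DMSO vehicle for no effect and reference control for full effect; nearly all actives have a fitted effect of over 55% in size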
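Quantitative HTS measuring growth restoration of FUS-toxic yeast. Galactose-induced cells (OD 0.005) were exposed 24hr at 30C to compounds at several concentrations, then absorbance at 600 nm was recorded.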
Mito fusion act: inhibitors of mitochondrial division or activators of mitochondrial fusion; S. cerevisiae fusion-defective mutant growth rescue, CellTiterGlo 48 h; Potency, µM (highest dose often 46.1 µM), without a hit: at the top dose growth rescue (activation), most hits filed as activators; 0.23% of 320,000 active; AID 485298; also: % of control where 0% means no effect; nearly all actives have a fitted effect of over 45% in size
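Temperature-sensitive fusion-defective S. cerevisiae (e.g. fzo1-1, mgm1-5) were grown with compound in YPEG medium (3% ethanol, 3% glycerol) for 48 hours at 37C. Growth rescue was measured as viability by CellTiterGlo luminescence after 10 minutes at ambient.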
gsp antagonist: gsp mutant antagonism; 0.4% of 340,000 active; Potency, µM (doses to about 76.9 µM), for the others: top-dose activity change, negative = inhibition, actives largely listed as inhibitors; gsp-mutant cells, cAMP HTRF, 30 min; calls by dose curve; cell line not stated here;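 also: intracellular cAMP measured with PDE inhibitor Ro 20-1724 present during compound exposure; % is scaled to controls: 0 for no effect and ±100 for the full control effect; nearly all actives have a fitted effect of over 65% in size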
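Cells in G418 medium, seeded 16-24 h, 37C; buffer exchange to DPBS + 1 mM CaCl2, 0.5 mM MgCl2, 0.05% BSA; cpds in DMSO + […] (300 uM stock), 30 min 37C; HTRF cAMP detection.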
gsp agonist: activates gsp, the McCune-Albright syndrome mutation; gsp mutant cells, cAMP HTRF, 30 min; 0.13% of 340,000 active; Potency, µM (highest dose often 76.9 µM), without a hit: top-dose activation (cAMP increase), actives largely listed as activators; active = well fitted activation curve with a large enough effect; inconclusive = small, poorly fitted or top-dose-only effect, or another doubt; inactive = no such curve, though single readings can be large or run the other way; cell line not stated here;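 also: phosphodiesterase inhibitor Ro 20-1724 added with compounds to block cAMP breakdown; nearly all actives have a fitted effect of over 60% in size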
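Cells stably selected in G418 were plated at 2000/well, grown 16-24 hr, then given compounds in DMSO with the PDE inhibitor […] (300 uM solution added) for 30 min at 37C; cAMP was read by HTRF.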
ALOX12 inh: blocks human arachidonate 12S-lipoxygenase; purified 12hLO, xylenol orange hydroperoxide absorbance; 1.1% of 580,000 active; P18054; Potency, µM (titrated, usually from 108 µM), for inactives: top-dose activity change, negative = inhibition, hits mostly inhibitors; also: % is scaled to controls: 0 for no effect and ±100 for the full control effect
Target sequence (P18054 whole entry, looked up): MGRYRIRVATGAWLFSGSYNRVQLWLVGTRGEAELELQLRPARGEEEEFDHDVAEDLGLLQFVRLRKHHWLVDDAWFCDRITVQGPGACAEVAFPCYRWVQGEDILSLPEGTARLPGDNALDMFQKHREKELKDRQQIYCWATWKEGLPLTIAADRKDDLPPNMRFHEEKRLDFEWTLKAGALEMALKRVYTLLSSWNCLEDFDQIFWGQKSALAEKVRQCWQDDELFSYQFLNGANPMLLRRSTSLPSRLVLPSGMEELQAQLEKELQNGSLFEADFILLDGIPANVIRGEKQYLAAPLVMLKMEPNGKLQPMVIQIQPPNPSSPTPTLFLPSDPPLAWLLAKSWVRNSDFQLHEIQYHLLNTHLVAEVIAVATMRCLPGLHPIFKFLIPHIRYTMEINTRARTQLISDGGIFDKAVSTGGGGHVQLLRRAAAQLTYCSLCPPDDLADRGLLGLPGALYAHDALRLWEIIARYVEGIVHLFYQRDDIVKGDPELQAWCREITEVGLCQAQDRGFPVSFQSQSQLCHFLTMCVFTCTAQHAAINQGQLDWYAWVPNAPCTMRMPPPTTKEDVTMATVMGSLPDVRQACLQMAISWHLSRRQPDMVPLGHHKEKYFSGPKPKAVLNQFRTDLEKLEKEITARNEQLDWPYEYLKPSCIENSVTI
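Purified human 12hLO at 150 nM in 25 mM Hepes, 0.01% Triton X-100, pH 7.0, preincubated 15 min at room temperature with compound. Reaction started with 40 uM arachidonic acid, 30 min at room temperature. Hydroperoxide measured by Fe-xylenol orange, 573/405 nm absorbance ratio.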
An asterisk follows results filed as active; i = inactive; u = inconclusive; x = no result given; ! = not confirmed by another sample; [ ] = another dose, or the depositor's remark. Compounds with a hit are over-represented: about 1.6% of the library has one in this group of screens. Unless noted, calls follow the shape of the dose curve; as a rule, active = well fitted curve in the direction sought with a large enough effect; inconclusive = small, poorly fitted or top-dose-only effect, or another doubt; inactive = no such curve, though single readings can be large; an effect the other way counts as inactive or inconclusive. Potency is read from the fitted curve at half-maximal effect.

SMILES	FUS suppressor	Mito fusion act	gsp antagonist	gsp agonist	ALOX12 inh
COc1cc(/C=C(/C#N)C(=O)c2c(Cl)cccc2Cl)cc(OC)c1OC	x	x	x	x	0.5µM*
Cc1ccc(CNC(=O)c2ccc(N3CCC4(CC3)CC(c3cccc(Br)c3)=NO4)c(NC(=O)c3ccc(Br)cc3)c2)cc1	i	x	8%	x	-10%
CCC(=O)Oc1ccc(C/C(=N\O)c2ccc(O)cc2O)o1	i	-1%	5.6µM*	-20%	u
CCc1ccc2oc(C(=O)Nc3ccc(C)cc3C)cc(=O)c2c1	x	x	x	x	-6%
NC(=S)NN=C1CCC(C2CCCCC2)CC1 (stereo not given)	i	x	-5%	-23%	35µM*
COc1ccc(NS(=O)(=O)c2ccc3oc4ccccc4c3c2)cn1	i	25µM*	-25%	2%	-16%
Cc1cc(OCC(O)CN2CCN(c3cccc(Cl)c3)CC2)ccc1Cl (stereo not given)	i	x	x	x	40µM*
N#C/C(=C\c1ccncc1)c1ccccn1	i	9%	3%	5%[15.4 µM]	-12%
CC(=O)c1ccc(N2CCN(C(=O)Nc3cccc(Cl)c3)CC2)cc1	x	x	x	x	40%
O=C(c1cn(-c2ccccc2)nc1-c1ccc(Br)cc1)N1CCOCC1	x	11µM*	12%	2%	-3%
CC(C1CC1)n1nccc1NC(=O)c1nn(C)c(=O)c2ccccc12 (stereo not given)	x	x	x	x	-15%
C=C(C)Cn1c(N2CCC(Cc3ccccc3)CC2)nc2c1c(=O)[nH]c(=O)n2C	i	16µM*	-13%	-4%	-21%
NS(=O)(=O)c1ccc(NC(=O)CN2C(=O)CCC2=O)cc1	i	-2%	14%	-4%	-6%
COCCNC(=O)c1cc2sc3ccccc3c2s1	i	-3%	1%	-25%	7%
CC(c1ccccc1)N(CCC(c1ccccc1)C1CCOC(C)(C)C1)C(=O)c1ccco1 (stereo not given)	x	23%	u	-20%	-27%
Cc1cc(C)n2c(SCC(=O)Nc3cc(C)on3)nnc2n1	i	-6%	10%	22µM*	-15%
Cc1cc(C)c(C#N)c(SCc2ccccc2)n1	i	13%	-10%	-19%	-20%
CCCCOc1ccc(-c2c(C(=O)Nc3ccccc3)c(C)[nH]c(=S)c2C#N)cc1	u	9%	15%	2.5µM*	u
CC(=O)c1ccc(-n2c(CCC(=O)O)ccc2-c2ccc(Br)cc2)cc1	i	33%	0.89µM*	u	-21%
O=C(NC(C(=O)N1CCCC1)C1CCN(C(=O)c2cccc(F)c2)CC1)c1ccccc1 (stereo not given)	x	x	x	x	56%
Fc1ccc(Oc2ccc3nnc(-c4ccccc4)n3n2)cc1	x	x	x	x	2%
CCCN1CCCCC12Cc1ccccc1CN(C(=O)CC)C2 (stereo not given)	x	x	x	x	35%
O=C(N/N=C/c1ccncc1)c1cc([N+](=O)[O-])cc([N+](=O)[O-])c1O	i	0%	-2%	-4%	50µM*
CN(CCCNC(=O)c1cccc2[nH]ncc12)Cc1ccccc1	x	x	x	x	2%
Cc1ccc2c(c1)c1ccc3c(c1n2C)C(=O)C=CC3=O	i	-10%	-6%	3%	1.1µM*
SMILES	FUS suppressor	Mito fusion act	gsp antagonist	gsp agonist	ALOX12 inh
COc1ccc(-n2c(SCC(=O)Nc3ccc(Br)cc3)nc(O)cc2=O)cc1	i	-3%	-15%	-9%[15.4 µM]	2.2µM*
Cc1ccc(-n2c(-c3ccccc3)cc(C=Nc3ccc(C)c(C)c3)c2-c2ccccc2)cc1	x	x	x	x	20µM*
COc1ccc(NC(=O)c2cnn(-c3ccc(F)cc3F)c2C2CCN(C(=O)OC(C)(C)C)CC2)cc1Cl	13µM*	x	x	x	-25%
O=C(C1CCCN(Cc2cccc3ccccc23)C1)N1CCc2ccccc2C1 (stereo not given)	x	x	x	x	0.63µM*
COc1cccc(C(=O)N2CCN(c3cc(C(F)(F)F)nc(C)n3)CC2)c1	x	x	x	x	17%
CC(OC(=O)CN(C)S(=O)(=O)c1ccc(Cl)cc1)C(=O)Nc1cccc(Cl)c1 (stereo not given)	u	1%	40µM*	8%	u
O=C(NCc1nc2ccccc2[nH]1)C1=C[C@@H](C2CCCCC2)C[C@@H](OCc2ccc(CO)cc2)O1	32µM*	-2%	-23%	x	12%
COc1ccc(NC(=O)c2cc(-c3ccccc3)nc3c2cnn3C(C)C)cc1	i	21%	28µM*	17%	182%
CCC(C)(C)n1nnnc1C(c1cc2cc(C)cc(C)c2[nH]c1=O)N1CCCC1 (stereo not given)	25µM*	-4%	-10%	-37%	-12%
CCn1cc2nc(SCC(=O)Nc3cc(OC)cc(OC)c3)n(Cc3ccc(Cl)cc3)c(=O)c2n1	22µM*	x	x	x	-13%
CCCCNc1c(-c2ccc(OC)c(SC(C)CC)c2)nc2ccc(C)cn12 (stereo not given)	u	x	28µM*	x	u
CCCn1nc([N+](=O)[O-])c(C(C#N)c2nc3ccccc3s2)c(Cl)c1=O (stereo not given)	i	-19%	32µM*	17%	u
CNC(=S)N/N=C/c1ccc(SC)cc1	x	x	x	x	14µM*
O=C(O)c1cc(-c2cccc3ccccc23)nc2ccccc12	i	-4%	-30%	-18%	-12%
CCCc1ccc(S(=O)(=O)Nc2ccc(C)c(NS(C)(=O)=O)c2)cc1	i	5.6µM*	2%	0%[15.4 µM]	-20%
COc1c(F)c(F)c(C(=O)Nc2ccc3oc(-c4ccncc4)nc3c2)c(F)c1F	i	1%	28µM*	-20%	0%
CCN(CC)c1ccc(/C=N/NC(=O)Nc2ccccc2)cc1	i	-5%	-6%	21%	-7%
Cc1noc(-c2ccc(OC3CN(C(=O)Cc4cccs4)C3)cc2)n1	x	x	x	x	7.1µM*
COc1nccnc1NS(=O)(=O)c1ccc(NC(=S)NC(=O)/C=C/c2ccc(F)cc2)cc1	i	-7%	u	4%	13µM*
O=C1NCCN1c1ncc([N+](=O)[O-])s1	i	1%	5%	x	19%
CN1CCc2nc(SCc3ccc(Cl)cc3)c(C#N)c(-c3cccs3)c2C1	u	x	7%	29%	20µM*
CC(C(=O)N1CCN(Cc2ccc3c(c2)OCO3)CC1)c1ccc([N+](=O)[O-])cc1 (stereo not given)	i	4%	11µM*	-2%[15.4 µM]	-1%
CCc1ccc(S(=O)(=O)Nc2ccc3nc(N4CCN(CCC#N)CC4)cc(C(=O)O)c3c2)cc1	x	x	x	x	11µM*
